Assay [1] is described as follows: yeast TOR pathway RPL19A-GFP modulators, primary screen, cell-based, S. cerevisiae, multiplex flow cytometry (AID 1862; in the data active = percent of DMSO control GFP below about 86%;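 note: lower values mimic rapamycin by blocking the RPL19A rise seen in DMSO cells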). The conditions noted are these: S. cerevisiae RPL19A-GFP strain, flow cytometry fluorescence, 3 h; at 10 µM; stronger effect = lower value.
A short description of assay [2]: modulators of CIT2-GFP expression in yeast, primary screen, S. cerevisiae, GFP fusion, multiplex flow cytometry (AID 1870;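 active = percent response above a set limit, the screen-wide mean plus 3 SD, cut at about 130% in these data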;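 note: barcoded CIT2-GFP strain pooled with four other GFP strains with rapamycin as positive control; median GFP fluorescence per well over plate mean of DMSO wells so 100% = DMSO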). Particulars: 3 h, at 10 µM, stronger effect = higher value.
A short description of assay [3]: modulators of LAP4-GFP expression in yeast, primary screen, S. cerevisiae, multiplex flow cytometry (AID 1873;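 active = GFP signal, as percent of the solvent control, above the screen mean plus 3 SD, about 149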). The conditions noted are these: 3 h, at 10 µM, stronger effect = higher value. On the technique in general: Flow cytometry measures light scatter and fluorescence of single cells or particles in a stream.
The nature of assay [4]: inhibitors of CD8+ T cell-vesicle binding, pilot screen, LFA-1/ICAM-1 modulator project, MLPCN validation set, flow cytometry (AID 2523;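 active = response below a set limit, under 55% cells CD8-positive and vesicle-bound, and CD8 cells' 90th-percentile brightness under 279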;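 for vesicle binding response: mean PE anti-B7-1 fluorescence of CD8+ cells relative to row control; 100% = QL9-loaded vesicles with DMSO vehicle in the same plate row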). The conditions noted are these: 2C mouse CD8+ T cells, at 7 µM, stronger effect = lower value; double positive events: measured here: CD8+/vesicle+ event percentage.
For assay [5], the target named is Integrin beta-1 (Homo sapiens) + Integrin alpha-4 (Homo sapiens) (UniProt P13612+P05556). As to the kind of experiment: inhibition of HUTS-21 binding to VLA-4, pilot screen, VLA-4 allosteric modulator project, U937 cells, HUTS-21 mAb, flow cytometry, validation set (AID 2674;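 active = inhibition above 50%, about 3 SD of the validation set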;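 note: antibody binding induced by the VLA-4 ligand LDV present at three times its Kd; 0% = LDV ligand with antibody and no compound and 100% = antibody without LDV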). Particulars: HUTS-21 LIBS mAb binding, at 6.7 µM, stronger effect = higher value.
Assay [6] is described as follows: superoxide lowering in aged yeast cells, pilot screen, validation compound set (AID 2706;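 active = superoxide response below 65% of plate, a cut near 3 SD across the whole screen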;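 note: yeast exposed to compound for one week at 30 degrees C before staining; 100% = mean of all compound wells on the same plate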). Particulars: S. cerevisiae aging, superoxide DHE fluorescence; at 10 µM; stronger effect = lower value.
For assay [7], the target named is Beta-adrenergic receptor kinase 1 (Homo sapiens) (UniProt P25098). The assay is described as follows: GRK2 binders displacing RNA aptamer, biochemical, validation, human GRK2, bead flow cytometry (AID 488806;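 active = aptamer binding inhibition above 30%, about 3 SD of noise from non-fluorescent compounds; inactive = inhibition at or below 30%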). The conditions noted are these: bead-bound GRK2, FAM-aptamer displacement, at 10 µM, stronger effect = higher value.
The target of assay [8] is AP-2 complex subunit beta (Homo sapiens) (UniProt P63010). The assay is described as follows: inhibitors of arrestin peptide binding to AP2, pilot screen, biochemical, validation set, GST-AP2 beads, flow cytometry (AID 504541;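 active = inhibition above 54%, about 3 SD of non-fluorescent compounds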;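 note: AP2 carries R879A mutation and is captured from E. coli lysate; bead-bound FITC arrestin peptide fluorescence measuring arrestin peptide binding to AP2; 0% = DMSO wells and 100% = excess unlabeled arrestin peptide control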). Particulars: FITC arrestin peptide, at 10 µM, stronger effect = higher value.
Assay [9] in a line: yeast V-ATPase proton transport modulators, S. cerevisiae, pHLuorin, HTS validation (AID 504600; in the data active = response above about 15%;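 note: plate controls were DMSO for no effect and reference compound for full effect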). The conditions noted are these: S. cerevisiae pHLuorin cytosolic pH, at 10 µM, stronger effect = higher value.
The test system of assay [10] is anti-desmoglein-3 scFv antibody binding to human DSG3. As to the kind of experiment: inhibitors of anti-DSG3 scFv binding to DSG3, pilot screen, biochemical, validation compound set, bead-based, flow cytometry (AID 588368;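 active = binding below the plate cutoff, the plate median minus 3 SD, with a reading above zero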;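 note: signal is the median channel fluorescence of bead-bound GFP antibody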). Particulars: Protein G beads, DSG3-Fc, scFv-GFP binding, at 10 µM, stronger effect = lower value.
Assay [11] relates to Botulinum neurotoxin type F light chain protease (Clostridium botulinum). As to the kind of experiment: Botulinum neurotoxin type F light chain protease inhibition, multiplex microsphere flow cytometry, validation set (AID 588459). Particulars: multiplex microsphere protease substrate cleavage assay, at 10 µM, stronger effect = higher value.
Assay [12] has as its target Botulinum neurotoxin type A (Clostridium botulinum) (UniProt P0DPI0). The assay is described as follows: BoNT/A light chain protease inhibitors, biochemical, multiplex microsphere flow cytometry, validation set (AID 588460). Particulars: at 10 µM, stronger effect = higher value.
Assay [13] concerns the target Lethal factor (Bacillus anthracis) (UniProt P15917). The assay is described as follows: Lethal factor protease inhibitors, Bacillus anthracis, multiplex microsphere cleavage assay, validation set (AID 588461). The conditions noted are these: flow cytometry, at 10 µM, stronger effect = higher value.
A short description of assay [14]: inhibitors of fungal efflux pumps CDR1, CDR2, MDR1, pilot screen, validation compound set, multiplex, phenotypic (AID 588506;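 active = efflux inhibition above 0.42, the validation set average plus 4 SD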;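 note: Nile Red retained in cells so higher fluorescence means more efflux inhibition; 0 = negative control wells and 1 = enniatin B 25 µM full block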). Particulars: S. cerevisiae pump-expressing triplex, Nile Red efflux flow cytometry; at 10 µM; stronger effect = higher value.
For assay [15], the target named is ATP-binding cassette sub-family B member 6 (Homo sapiens) (UniProt Q9NP58). The assay is described as follows: ABCB6 transporter inhibitors, pilot screen, K562-ABCB6 cells, flow cytometry, validation set (AID 588550;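 active = inhibition above the screen-wide mean plus 3 SD, about 51%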;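 note: 0% = DMSO wells and 100% = benzethonium chloride 70 µM positive control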). Particulars: K562-ABCB6 porphyrin accumulation, 1 h, at 10 µM, stronger effect = higher value.
A short description of assay [16]: promoters of myeloid differentiation in arrested cells, primary screen, cell-based, GFP/MAC1 double positive, flow cytometry, validation set (AID 588685;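 active = differentiation response of at least 50%, scaled between solvent and reference control, from cells with both markers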;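 note: compound exposure lasts four days before antibody staining and flow analysis; 0% = DMSO wells and 100% = 5 µM fulvestrant positive control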). The conditions noted are these: ER-HoxA9 marrow cells, stronger effect = higher value.
In assay [17] the target is Beta-2 adrenergic receptor (Homo sapiens) (UniProt P07550). As to the kind of experiment: beta2AR agonists driving receptor internalization, pilot screen, cell-based, FAP fluorogen, flow cytometry, validation set (AID 504459;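 active = percent response above 42, roughly 3 SD of non-fluorescent test compounds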;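 note: agonist-driven loss of surface beta2AR via internalization measured by FAP dye flow cytometry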). The conditions noted are these: Am2.2-beta2AR cells, FAP surface receptor flow cytometry; at 10 µM; stronger effect = higher value.

Results filed as inconclusive are left out. Active and inactive are the calls of the source. Unless noted, the rule behind the calls is not given here.

By inhibition is commonly meant the drop in the measured response relative to a control, in per cent.

Chain of Botulinum neurotoxin type A (Clostridium botulinum) (P0DPI0 whole entry, looked up): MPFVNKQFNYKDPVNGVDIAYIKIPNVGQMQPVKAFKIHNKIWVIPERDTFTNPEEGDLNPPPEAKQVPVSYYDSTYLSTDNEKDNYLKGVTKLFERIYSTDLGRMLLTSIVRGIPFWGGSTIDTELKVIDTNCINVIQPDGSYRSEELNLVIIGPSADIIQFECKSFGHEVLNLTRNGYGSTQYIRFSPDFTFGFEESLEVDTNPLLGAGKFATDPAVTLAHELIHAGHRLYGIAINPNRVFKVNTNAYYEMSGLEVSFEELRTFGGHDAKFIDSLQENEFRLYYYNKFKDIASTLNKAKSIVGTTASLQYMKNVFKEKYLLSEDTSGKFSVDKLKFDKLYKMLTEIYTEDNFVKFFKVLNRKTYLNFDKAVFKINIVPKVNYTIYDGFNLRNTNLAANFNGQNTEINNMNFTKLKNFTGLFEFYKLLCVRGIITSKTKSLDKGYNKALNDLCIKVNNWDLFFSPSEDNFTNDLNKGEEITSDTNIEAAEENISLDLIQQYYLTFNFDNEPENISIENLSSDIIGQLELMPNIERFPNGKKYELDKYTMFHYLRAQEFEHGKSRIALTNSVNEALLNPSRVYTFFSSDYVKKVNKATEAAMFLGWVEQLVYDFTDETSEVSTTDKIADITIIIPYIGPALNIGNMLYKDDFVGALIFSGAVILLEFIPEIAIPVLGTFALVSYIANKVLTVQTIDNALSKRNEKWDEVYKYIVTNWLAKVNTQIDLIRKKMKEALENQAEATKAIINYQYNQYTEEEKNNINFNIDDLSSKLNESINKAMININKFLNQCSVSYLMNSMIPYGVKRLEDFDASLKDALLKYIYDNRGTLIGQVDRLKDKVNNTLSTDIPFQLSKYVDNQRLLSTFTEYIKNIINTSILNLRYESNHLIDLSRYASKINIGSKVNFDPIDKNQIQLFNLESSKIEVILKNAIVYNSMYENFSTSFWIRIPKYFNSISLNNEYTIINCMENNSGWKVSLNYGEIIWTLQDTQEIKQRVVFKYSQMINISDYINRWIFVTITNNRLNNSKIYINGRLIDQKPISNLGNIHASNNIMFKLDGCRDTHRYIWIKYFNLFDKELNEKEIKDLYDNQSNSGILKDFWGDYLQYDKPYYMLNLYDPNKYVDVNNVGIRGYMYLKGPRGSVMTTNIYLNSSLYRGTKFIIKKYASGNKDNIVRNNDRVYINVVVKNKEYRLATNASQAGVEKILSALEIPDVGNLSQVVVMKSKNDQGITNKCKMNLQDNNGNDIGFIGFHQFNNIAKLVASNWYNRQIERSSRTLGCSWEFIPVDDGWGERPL
Chain of Integrin beta-1 (Homo sapiens) + Integrin alpha-4 (Homo sapiens) (P05556 whole entry, looked up): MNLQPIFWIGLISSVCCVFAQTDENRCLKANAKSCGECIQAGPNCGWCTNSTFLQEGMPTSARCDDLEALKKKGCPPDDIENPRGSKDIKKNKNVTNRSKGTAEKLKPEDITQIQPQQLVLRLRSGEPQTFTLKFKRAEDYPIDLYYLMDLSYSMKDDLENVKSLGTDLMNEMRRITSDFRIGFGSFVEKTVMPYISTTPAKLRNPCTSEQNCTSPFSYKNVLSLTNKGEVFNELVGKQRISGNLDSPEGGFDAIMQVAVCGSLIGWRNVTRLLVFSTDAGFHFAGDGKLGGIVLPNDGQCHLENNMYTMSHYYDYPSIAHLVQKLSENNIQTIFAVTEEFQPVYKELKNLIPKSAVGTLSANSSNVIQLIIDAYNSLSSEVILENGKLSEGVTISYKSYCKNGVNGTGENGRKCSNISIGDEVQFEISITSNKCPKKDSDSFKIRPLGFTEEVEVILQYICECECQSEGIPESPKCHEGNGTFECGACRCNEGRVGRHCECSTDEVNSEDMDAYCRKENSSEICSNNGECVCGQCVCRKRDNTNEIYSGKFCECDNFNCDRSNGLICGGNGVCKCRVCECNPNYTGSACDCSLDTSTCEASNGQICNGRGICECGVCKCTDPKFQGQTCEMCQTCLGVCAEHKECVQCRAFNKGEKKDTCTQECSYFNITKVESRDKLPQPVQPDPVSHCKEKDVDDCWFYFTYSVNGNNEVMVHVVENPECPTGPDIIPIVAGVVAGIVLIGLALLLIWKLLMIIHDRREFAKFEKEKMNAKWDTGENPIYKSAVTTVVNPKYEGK
Chain of Integrin beta-1 (Homo sapiens) + Integrin alpha-4 (Homo sapiens) (P13612 whole entry, looked up): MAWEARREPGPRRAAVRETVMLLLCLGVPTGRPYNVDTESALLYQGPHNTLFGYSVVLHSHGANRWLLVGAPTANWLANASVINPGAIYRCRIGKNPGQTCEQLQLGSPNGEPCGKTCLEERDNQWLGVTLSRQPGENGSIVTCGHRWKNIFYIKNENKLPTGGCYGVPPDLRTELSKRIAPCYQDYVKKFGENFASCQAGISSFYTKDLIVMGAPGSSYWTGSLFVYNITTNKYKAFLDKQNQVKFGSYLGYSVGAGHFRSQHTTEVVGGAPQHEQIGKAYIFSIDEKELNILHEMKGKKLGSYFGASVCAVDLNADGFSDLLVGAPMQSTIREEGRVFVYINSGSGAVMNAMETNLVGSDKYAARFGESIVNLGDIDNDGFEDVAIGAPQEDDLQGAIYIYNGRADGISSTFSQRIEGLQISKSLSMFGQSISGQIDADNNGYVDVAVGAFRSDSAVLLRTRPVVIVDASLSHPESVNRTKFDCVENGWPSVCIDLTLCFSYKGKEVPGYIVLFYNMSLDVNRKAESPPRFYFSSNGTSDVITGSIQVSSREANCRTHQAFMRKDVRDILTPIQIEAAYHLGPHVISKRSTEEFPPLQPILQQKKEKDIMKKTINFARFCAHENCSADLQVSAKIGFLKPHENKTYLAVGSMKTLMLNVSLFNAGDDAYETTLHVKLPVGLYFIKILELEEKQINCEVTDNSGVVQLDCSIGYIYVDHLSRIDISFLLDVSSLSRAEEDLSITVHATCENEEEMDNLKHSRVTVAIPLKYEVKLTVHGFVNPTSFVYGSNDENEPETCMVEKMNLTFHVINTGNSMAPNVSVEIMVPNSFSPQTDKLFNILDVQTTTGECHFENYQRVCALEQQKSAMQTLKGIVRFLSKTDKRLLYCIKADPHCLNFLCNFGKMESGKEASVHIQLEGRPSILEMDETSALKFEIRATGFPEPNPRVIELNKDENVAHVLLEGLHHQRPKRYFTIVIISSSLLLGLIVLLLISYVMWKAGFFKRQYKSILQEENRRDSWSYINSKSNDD
Chain of Beta-adrenergic receptor kinase 1 (Homo sapiens) (P25098 whole entry, looked up): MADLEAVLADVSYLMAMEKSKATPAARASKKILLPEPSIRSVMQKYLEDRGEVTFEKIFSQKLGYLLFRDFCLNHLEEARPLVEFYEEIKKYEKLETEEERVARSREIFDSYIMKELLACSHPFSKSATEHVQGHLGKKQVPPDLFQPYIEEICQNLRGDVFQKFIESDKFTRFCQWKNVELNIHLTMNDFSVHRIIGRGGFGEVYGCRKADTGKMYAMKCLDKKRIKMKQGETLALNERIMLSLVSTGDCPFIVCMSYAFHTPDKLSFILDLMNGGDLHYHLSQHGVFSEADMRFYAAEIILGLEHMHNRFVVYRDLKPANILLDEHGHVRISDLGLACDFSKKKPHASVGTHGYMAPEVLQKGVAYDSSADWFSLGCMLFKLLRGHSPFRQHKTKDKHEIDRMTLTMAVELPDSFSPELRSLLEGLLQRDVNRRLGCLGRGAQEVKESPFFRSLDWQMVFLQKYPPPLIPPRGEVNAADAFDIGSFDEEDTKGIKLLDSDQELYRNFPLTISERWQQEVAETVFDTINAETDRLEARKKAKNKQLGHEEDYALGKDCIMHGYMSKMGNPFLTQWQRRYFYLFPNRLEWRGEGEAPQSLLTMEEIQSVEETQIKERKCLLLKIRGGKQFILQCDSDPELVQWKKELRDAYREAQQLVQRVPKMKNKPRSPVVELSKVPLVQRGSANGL
Chain of AP-2 complex subunit beta (Homo sapiens) (P63010 whole entry, looked up, one chain of several): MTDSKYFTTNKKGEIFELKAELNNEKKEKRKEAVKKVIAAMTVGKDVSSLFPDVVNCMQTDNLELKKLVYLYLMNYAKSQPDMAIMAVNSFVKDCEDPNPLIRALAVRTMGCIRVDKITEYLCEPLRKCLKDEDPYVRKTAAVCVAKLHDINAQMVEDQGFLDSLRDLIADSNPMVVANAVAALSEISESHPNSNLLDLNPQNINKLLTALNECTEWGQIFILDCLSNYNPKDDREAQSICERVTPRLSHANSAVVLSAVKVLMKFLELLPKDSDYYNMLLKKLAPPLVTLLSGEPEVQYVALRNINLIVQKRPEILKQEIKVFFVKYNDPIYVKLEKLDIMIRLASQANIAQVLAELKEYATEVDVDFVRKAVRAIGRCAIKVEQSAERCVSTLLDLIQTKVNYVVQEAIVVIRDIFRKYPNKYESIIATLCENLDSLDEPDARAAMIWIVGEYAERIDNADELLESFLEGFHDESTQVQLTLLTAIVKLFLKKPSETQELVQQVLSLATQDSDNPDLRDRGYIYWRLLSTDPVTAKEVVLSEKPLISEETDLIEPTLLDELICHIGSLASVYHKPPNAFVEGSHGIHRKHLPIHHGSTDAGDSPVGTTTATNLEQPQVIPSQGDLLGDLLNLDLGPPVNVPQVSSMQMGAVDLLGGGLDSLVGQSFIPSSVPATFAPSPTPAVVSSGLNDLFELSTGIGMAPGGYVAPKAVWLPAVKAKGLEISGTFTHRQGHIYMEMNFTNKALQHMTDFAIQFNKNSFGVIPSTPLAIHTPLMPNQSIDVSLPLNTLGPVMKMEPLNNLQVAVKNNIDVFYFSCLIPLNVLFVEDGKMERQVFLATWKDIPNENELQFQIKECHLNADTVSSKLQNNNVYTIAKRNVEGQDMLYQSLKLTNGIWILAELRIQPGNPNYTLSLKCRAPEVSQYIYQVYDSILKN

Turning to `COC1=CC(=O)OC(/C=C/c2ccccc2)C1` (stereo unspecified), the percent of DMSO control GFP in [1] was 102% (inactive). The percent response of DMSO control in [2] was 105% (inactive). Further, the GFP response vs DMSO in assay [3] is 104% (inactive). Moreover, in [4], the double positive events worked out at 56.3%. The vesicle binding response in [4] was 194% (inactive). For the same compound, the inhibition in assay [5] was 13.8% (inactive); in assay [8], 47% (inactive); in [11], 3.9% (inactive); in assay [12], 1.1% (inactive); in [13], 5.6% (inactive); in assay [15] it was 4% (inactive). In assay [6], the superoxide response (% of plate) was 101% (inactive). Also, the aptamer binding inhibition in assay [7] is -1% (inactive). In addition, the response in assay [9] is -10.4% (inactive). In addition, the binding (% of control) in assay [10] is 106% (inactive). For the same compound, in [14], the efflux inhibition (fraction of control) is 0.06 (inactive). For the same compound, the differentiation response in assay [16] was 22.4% (inactive).

With `c1ccc(Cn2ccnc2)cc1`, the percent of DMSO control GFP in assay [1] is 97.4% (inactive). Further, in assay [2], the percent response of DMSO control is 90% (inactive). For the same compound, the GFP response vs DMSO in assay [3] was 99.4% (inactive). In addition, in [4], the double positive events worked out at 63.8%. Also, the vesicle binding response in assay [4] is 185% (inactive). In addition, the inhibition in assay [5] was 14.7% (inactive); in [8] it was 0.17% (inactive); in assay [11], 5.2% (inactive); in assay [12] it was 0.1% (inactive); in assay [13], -0.1% (inactive); in [15] it was 9% (inactive). Besides, the superoxide response (% of plate) in assay [6] is 92.9% (inactive). Also, the aptamer binding inhibition in [7] is 12% (inactive). Besides, in [9], the response is 4.53% (inactive). Besides, in assay [10], the binding (% of control) is 97.7% (inactive). For the same compound, in assay [14], the efflux inhibition (fraction of control) is 0.03 (inactive). The differentiation response in assay [16] is -16.4% (inactive).

In the case of `CN[C@H](C)[C@H](O)c1ccccc1`, in assay [1], the percent of DMSO control GFP is 90.2% (inactive). Moreover, the percent response of DMSO control in assay [2] was 102% (inactive). Also, the GFP response vs DMSO in [3] was 87.5% (inactive). Besides, in assay [4], the double positive events came to 53.3%. For the same compound, the vesicle binding response in assay [4] is 176% (inactive). Further, the inhibition was 8.4% (inactive) in assay [5], 39.6% (inactive) in assay [8] and 5% (inactive) in assay [15]. Besides, the superoxide response (% of plate) in [6] was 97.6% (inactive). In [7], the aptamer binding inhibition is 4% (inactive). The response in [17] is -9.17% (inactive); in assay [9], -4.76% (inactive). Also, the binding (% of control) in assay [10] was 102% (inactive). The efflux inhibition (fraction of control) in assay [14] was 0.27 (inactive). In assay [16], the differentiation response was -0.82% (inactive).

For the compound `O=C1CC[C@@]2(O)[C@H]3Cc4ccc(O)c5c4[C@@]2(CCN3CC2CC2)[C@H]1O5`, the percent of DMSO control GFP in [1] is 98.3% (inactive). The percent response of DMSO control in assay [2] is 96.6% (inactive). Also, the GFP response vs DMSO in assay [3] was 84.7% (inactive). The double positive events in [4] stood at 63.4%. In addition, the vesicle binding response in assay [4] was 207% (inactive). Further, the inhibition in assay [5] was 1.61% (inactive); in [8] it was -0.81% (inactive); in assay [15], 14% (inactive). For the same compound, the superoxide response (% of plate) in assay [6] was 95.9% (inactive). In addition, the aptamer binding inhibition in assay [7] was 2% (inactive). Also, the response in assay [17] was -8.64% (inactive); in [9], 1.19% (inactive). Also, the binding (% of control) in assay [10] was 107% (inactive). In addition, the efflux inhibition (fraction of control) in assay [14] is -0.02 (inactive). Also, the differentiation response in assay [16] is -3.28% (inactive).

`C[N+]1(C)CCN(c2ccccc2)CC1`: the percent of DMSO control GFP in [1] is 103% (inactive). For the same compound, the percent response of DMSO control in assay [2] was 107% (inactive). For the same compound, the GFP response vs DMSO in assay [3] is 87.3% (inactive). In [4], the double positive events came out at 53.4%. Moreover, the vesicle binding response in assay [4] was 172% (inactive). Besides, the inhibition in assay [5] was -1.17% (inactive); in assay [8], -8.27% (inactive); in assay [11], -7.6% (inactive); in assay [12] it was -1% (inactive); in [13] it was -6.3% (inactive); in assay [15], 12% (inactive). In addition, in assay [6], the superoxide response (% of plate) is 93.3% (inactive). Besides, the aptamer binding inhibition in assay [7] is 0% (inactive). For the same compound, in assay [9], the response is 1.95% (inactive). The binding (% of control) in assay [10] is 100% (inactive). In addition, the efflux inhibition (fraction of control) in assay [14] was -0.2 (inactive). Moreover, the differentiation response in assay [16] is -14.7% (inactive).

Source of the values: PubChem BioAssay.
